The values that follow come from the supplement of paper PMC13380429.

Test [1] deals with Vero E6 infected with SARS-CoV-2. Description: morphology score (similarity to uninfected cells); higher = more like uninfected cells. As to conditions: 24 h.
The test system is the same in test [2]. In words: SARS-CoV-2 infection rate relative to infected DMSO; higher = more infection, active = 60 or less. As to conditions: 24 h.

In test [1], `C[C@@H](NC(=O)c1ncnc(N)c1Cl)c1ncc(C(=O)Nc2cc(C(F)(F)F)c(Cl)cn2)s1` (10 µM) showed a morphology score of -0.0506. The SARS-CoV-2 infection rate in test [2] is 108% (inactive).

In test [1], `C[C@@]1(F)[C@H](O)[C@@H](CO)O[C@H]1n1ccc(N)nc1=O` (10 µM) displayed a morphology score of 0.0439. The SARS-CoV-2 infection rate in test [2] is 104% (inactive).

`CCCCOc1c(C(=O)c2c(F)cc(C)cc2F)c[nH]c2nncc1-2` (10 µM): the morphology score in test [1] came out at 0.383. Further, the SARS-CoV-2 infection rate in test [2] is 104% (inactive).

In turn, `CCCSc1nc(N[C@@H]2C[C@H]2c2ccc(F)c(F)c2)c2nnn([C@@H]3C[C@H](OCCO)[C@@H](O)[C@H]3O)c2n1` [ticagrelor] (10 µM) gave a morphology score in test [1] of -0.0229. In test [2], the SARS-CoV-2 infection rate is 104% (inactive).

Compound `CO[C@@H](C(=O)N1Cc2[nH]nc(NC(=O)c3ccc(N4CCN(C)CC4)cc3)c2C1)c1ccccc1` [danusertib] (10 µM) showed a morphology score in test [1] of 0.109. Also, the SARS-CoV-2 infection rate in test [2] is 115% (inactive).

In turn, `Cc1csc2c(N[C@@H](C)CN3CCN(S(=O)(=O)c4ccc(Cl)c(Cl)c4)CC3)ncnc12` [LPA2-antagonist-1] (10 µM) yielded a morphology score in test [1] of 0.142. Also, the SARS-CoV-2 infection rate in test [2] is 100% (inactive).

For the compound `CCOC(=O)c1ccc(N)cc1` [benzocaine] (10 µM), the morphology score in test [1] is -0.0142. In test [2], the SARS-CoV-2 infection rate is 112% (inactive).

In test [1], `[N-]=[N+]=N[C@]1(CO)O[C@@H](n2ccc(N)nc2=O)[C@H](O)[C@@H]1O` (10 µM) returned a morphology score of 0.0194. In addition, the SARS-CoV-2 infection rate in test [2] was 109% (inactive).

For the compound `c1ccc(-c2n[nH]cc2-c2ccnc3ccccc23)nc1` (10 µM), in test [1], the morphology score is -0.0555. Further, in test [2], the SARS-CoV-2 infection rate was 114% (inactive).

On to `C[C@]12CCC(=O)C=C1CC[C@@H]1[C@@H]2[C@@H](O)C[C@@]2(C)[C@H]1CC[C@]2(O)C(=O)COC(=O)CCC(=O)O` [hydrocortisone-hemisuccinate] (10 µM), for which the morphology score in test [1] was -0.338. The SARS-CoV-2 infection rate in test [2] was 116% (inactive).

Compound `CCc1c2c(nc3ccc(OC(=O)N4CCC(N5CCCCC5)CC4)cc13)-c1cc3c(c(=O)n1C2)COC(=O)[C@]3(O)CC` [irinotecan] (0.833333 µM) came in with a morphology score in test [1] of -0.0173. Moreover, the SARS-CoV-2 infection rate in test [2] is 98% (inactive).

In test [1], `CCOC(=O)N[C@@H]1CC[C@@H]2[C@@H](C1)C[C@H]1C(=O)O[C@H](C)[C@H]1[C@H]2/C=C/c1ccc(-c2cccc(F)c2)cn1` [vorapaxar] (10 µM) came in with a morphology score of 0.209. Moreover, the SARS-CoV-2 infection rate in test [2] was 106% (inactive).

In test [1], `Cc1nc2n(c(=O)c1CCN1CCC(c3noc4cc(F)ccc34)CC1)CCCC2O` (stereo not given) [paliperidone] (10 µM) displayed a morphology score of 0.08. The SARS-CoV-2 infection rate in test [2] was 108% (inactive).

The compound `CCc1nn(CCCN2CCN(c3cccc(Cl)c3)CC2)c(=O)n1CCOc1ccccc1` [nefazodone] (10 µM) returned a morphology score in test [1] of 0.0652. For the same compound, in test [2], the SARS-CoV-2 infection rate is 106% (inactive).

In test [1], `C[C@]12CC[C@@H](O)C[C@H]1CC[C@@H]1[C@@H]2CC[C@]2(C)C(=O)CC[C@@H]12` [3-alpha-hydroxy-5-beta-androstan-17-one] (10 µM) came in with a morphology score of 0.223. For the same compound, the SARS-CoV-2 infection rate in test [2] was 102% (inactive).

In test [1], `NCc1ccccc1CC(=O)N[C@@H]1C(=O)N2C(C(=O)O)=C(CSc3nnnn3CC(=O)O)CS[C@H]12` [ceforanide] (10 µM) returned a morphology score of 0.13. Also, the SARS-CoV-2 infection rate in test [2] was 100% (inactive).

`CC/C(=C(/CC)c1ccc(OP(=O)(O)O)cc1)c1ccc(OP(=O)(O)O)cc1` [fosfestrol] (10 µM) had a morphology score in test [1] of 0.11. In addition, the SARS-CoV-2 infection rate in test [2] is 96% (inactive).

As to `N#Cc1cc(NC(=O)C(=O)O)c(Cl)c(NC(=O)C(=O)O)c1` [lodoxamide] (10 µM), in test [1], the morphology score was -0.0976. The SARS-CoV-2 infection rate in test [2] was 110% (inactive).

With `CC(C)/N=c1\cc2n(-c3ccc(Cl)cc3)c3ccccc3nc-2cc1Nc1ccc(Cl)cc1` [clofazimine] (10 µM), the morphology score in test [1] worked out at 0.422. Moreover, the SARS-CoV-2 infection rate in test [2] is 64% (inactive).

`O=C(Nc1c(-c2cccs2)nc2ccccn12)c1ccc(Cl)cc1` (10 µM) had a morphology score in test [1] of 0.204. Also, the SARS-CoV-2 infection rate in test [2] was 84% (inactive).

For `CCCCCCOC(=O)CCC(=O)CN` [hexaminolevulinate] (10 µM), the morphology score in test [1] turned out to be 0.0924. For the same compound, the SARS-CoV-2 infection rate in test [2] is 102% (inactive).

The compound `CNC(=O)c1c(I)c(NC(C)=O)c(I)c(C(=O)O)c1I` [iothalamic-acid-d3] (10 µM) displayed a morphology score in test [1] of 0.143. In addition, the SARS-CoV-2 infection rate in test [2] was 104% (inactive).

Consider `NC[C@H]1O[C@H](O[C@H]2[C@H](O)[C@@H](O[C@H]3O[C@H](CO)[C@@H](O)[C@H](N)[C@H]3O)[C@H](N)C[C@@H]2N)[C@H](O)[C@@H](O)[C@@H]1O` [kanamycin] (10 µM), for which, in test [1], the morphology score was determined as 0.227. Further, the SARS-CoV-2 infection rate in test [2] was 100% (inactive).

Regarding `NC(=O)C[S+]([O-])C(c1ccccc1)c1ccccc1` (stereo not given) (10 µM), the morphology score in test [1] stood at 0.113. Moreover, the SARS-CoV-2 infection rate in test [2] was 106% (inactive).

Consider `Cc1ccc(C(=O)c2cc(O)c(O)c([N+](=O)[O-])c2)cc1` [tolcapone] (10 µM), for which, in test [1], the morphology score was found to be 0.192. Besides, the SARS-CoV-2 infection rate in test [2] was 110% (inactive).

`N=C(N)c1cc2ccc(OC(=O)c3cccs3)cc2s1` (10 µM): in test [1], the morphology score stood at 0.578. Further, in test [2], the SARS-CoV-2 infection rate is 76% (inactive).

Take `CCOC(=O)[C@@](C)(N)Cc1ccc(O)c(O)c1` [methyldopate] (10 µM): the morphology score in test [1] was 0.0423. Also, the SARS-CoV-2 infection rate in test [2] was 108% (inactive).

Regarding `O=C1C=CC(=O)C2=C1C1c3ccccc3C2c2ccccc21` (10 µM), the morphology score in test [1] stood at 0.00761. Besides, the SARS-CoV-2 infection rate in test [2] was 102% (inactive).

With `N#Cc1ccccc1-c1cc(-c2ccccn2)cn(-c2ccccc2)c1=O` [Perampanel] (10 µM), the morphology score in test [1] is 0.11. In test [2], the SARS-CoV-2 infection rate is 90.5% (inactive).

For the compound `CCN(CC)C(=S)S` [ditiocarb-sodium-trihydrate] (10 µM), the morphology score in test [1] was 0.761. The SARS-CoV-2 infection rate in test [2] was 11% (active).
